This passage reports inhibition results from ChEMBL document CHEMBL1961873, “Compounds: GSK PKIS; Assays: Nanosyn kinase panel” (2012).

Assay [1] concerns the target RAC-alpha serine/threonine-protein kinase (Homo sapiens) (UniProt P31749). Conditions: at 0.1 µM.
Assay [2] has the same target. Conditions: at 1 µM.
Assay [3] deals with RAC-beta serine/threonine-protein kinase (Homo sapiens) (UniProt P31751). Conditions: at 0.1 µM.
Assay [4] shares this target. Conditions: at 1 µM.
Assay [5] addresses RAC-gamma serine/threonine-protein kinase (Homo sapiens) (UniProt Q9Y243). Conditions: at 0.1 µM.
Assay [6] shares this target. Conditions: at 1 µM.
Assay [7] has as its target G protein-coupled receptor kinase 6 (Homo sapiens) (UniProt P43250). Conditions: at 0.1 µM.
Assay [8] shares this target. Conditions: at 1 µM.
Assay [9] addresses T1, Rhodopsin kinase GRK7 (Homo sapiens) (UniProt Q8WTQ7).
T1 sequence (whole entry): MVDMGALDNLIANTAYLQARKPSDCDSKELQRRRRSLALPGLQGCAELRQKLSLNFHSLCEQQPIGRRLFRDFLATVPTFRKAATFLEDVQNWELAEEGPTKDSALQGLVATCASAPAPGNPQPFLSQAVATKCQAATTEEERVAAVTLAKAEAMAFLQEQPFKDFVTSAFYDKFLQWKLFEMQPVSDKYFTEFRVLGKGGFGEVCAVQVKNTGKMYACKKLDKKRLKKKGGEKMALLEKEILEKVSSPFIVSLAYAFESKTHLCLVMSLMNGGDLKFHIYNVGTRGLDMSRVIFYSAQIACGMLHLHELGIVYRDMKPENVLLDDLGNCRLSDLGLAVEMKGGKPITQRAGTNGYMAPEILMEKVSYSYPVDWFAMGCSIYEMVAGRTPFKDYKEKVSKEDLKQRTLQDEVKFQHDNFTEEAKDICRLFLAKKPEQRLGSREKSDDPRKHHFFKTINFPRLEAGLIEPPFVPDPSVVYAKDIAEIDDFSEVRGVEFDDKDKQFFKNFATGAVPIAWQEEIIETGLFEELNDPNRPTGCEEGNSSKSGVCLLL
Conditions: at 0.1 µM.

In assay [10] the target is T1, Rhodopsin kinase GRK7 (Homo sapiens). Conditions: at 1 µM.
Assay [11] has as its target Serine/threonine-protein kinase MRCK alpha (Homo sapiens) (UniProt Q5VT25). Conditions: at 0.1 µM.
The target is the same in assay [12]. Conditions: at 1 µM.
The target in assay [13] is Serine/threonine-protein kinase MRCK beta (Homo sapiens) (UniProt Q9Y5S2). Conditions: at 0.1 µM.
Assay [14] has the same target. Conditions: at 1 µM.
For assay [15], the target named is Ribosomal protein S6 kinase alpha-5 (Homo sapiens) (UniProt O75582). Conditions: at 0.1 µM.
For assay [16] the target is unchanged. Conditions: at 1 µM.
In assay [17] the target is Ribosomal protein S6 kinase alpha-4 (Homo sapiens) (UniProt O75676). Conditions: at 0.1 µM.
Assay [18] has the same target. Conditions: at 1 µM.
Assay [19] addresses Ribosomal protein S6 kinase beta-1 (Homo sapiens) (UniProt P23443). Conditions: at 0.1 µM.
Assay [20] has the same target. Conditions: at 1 µM.

The structures appear in SMILES notation.

What is called inhibition is the drop in the measured response relative to a control, in per cent.

Sequence of Ribosomal protein S6 kinase beta-1 (Homo sapiens) (P23443 whole entry, looked up): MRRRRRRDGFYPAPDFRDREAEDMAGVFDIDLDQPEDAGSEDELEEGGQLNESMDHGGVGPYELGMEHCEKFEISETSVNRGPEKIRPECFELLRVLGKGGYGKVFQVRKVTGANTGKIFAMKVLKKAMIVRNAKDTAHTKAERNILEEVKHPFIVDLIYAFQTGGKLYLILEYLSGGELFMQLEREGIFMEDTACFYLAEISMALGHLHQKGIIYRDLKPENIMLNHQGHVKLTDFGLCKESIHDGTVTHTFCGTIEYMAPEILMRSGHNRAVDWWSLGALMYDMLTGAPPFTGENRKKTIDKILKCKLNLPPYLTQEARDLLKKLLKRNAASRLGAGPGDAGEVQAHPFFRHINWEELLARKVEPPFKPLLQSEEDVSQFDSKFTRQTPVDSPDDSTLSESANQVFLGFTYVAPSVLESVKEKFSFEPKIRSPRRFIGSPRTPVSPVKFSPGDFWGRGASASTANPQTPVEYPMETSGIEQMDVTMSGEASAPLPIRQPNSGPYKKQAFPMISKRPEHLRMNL
Sequence of RAC-beta serine/threonine-protein kinase (Homo sapiens) (P31751 whole entry): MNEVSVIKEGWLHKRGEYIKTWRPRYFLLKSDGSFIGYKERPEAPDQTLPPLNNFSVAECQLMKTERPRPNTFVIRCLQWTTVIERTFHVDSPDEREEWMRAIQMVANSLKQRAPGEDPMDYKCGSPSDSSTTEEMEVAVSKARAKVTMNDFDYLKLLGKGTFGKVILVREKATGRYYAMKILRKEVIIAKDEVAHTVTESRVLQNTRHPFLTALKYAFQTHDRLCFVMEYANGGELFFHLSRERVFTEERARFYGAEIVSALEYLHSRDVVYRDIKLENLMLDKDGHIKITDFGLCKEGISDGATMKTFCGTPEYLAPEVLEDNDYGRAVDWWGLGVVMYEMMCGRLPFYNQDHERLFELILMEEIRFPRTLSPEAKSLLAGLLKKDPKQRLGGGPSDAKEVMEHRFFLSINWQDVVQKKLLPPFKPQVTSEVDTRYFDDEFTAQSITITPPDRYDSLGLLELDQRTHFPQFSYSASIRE
Sequence of Ribosomal protein S6 kinase alpha-5 (Homo sapiens) (O75582 whole entry, looked up): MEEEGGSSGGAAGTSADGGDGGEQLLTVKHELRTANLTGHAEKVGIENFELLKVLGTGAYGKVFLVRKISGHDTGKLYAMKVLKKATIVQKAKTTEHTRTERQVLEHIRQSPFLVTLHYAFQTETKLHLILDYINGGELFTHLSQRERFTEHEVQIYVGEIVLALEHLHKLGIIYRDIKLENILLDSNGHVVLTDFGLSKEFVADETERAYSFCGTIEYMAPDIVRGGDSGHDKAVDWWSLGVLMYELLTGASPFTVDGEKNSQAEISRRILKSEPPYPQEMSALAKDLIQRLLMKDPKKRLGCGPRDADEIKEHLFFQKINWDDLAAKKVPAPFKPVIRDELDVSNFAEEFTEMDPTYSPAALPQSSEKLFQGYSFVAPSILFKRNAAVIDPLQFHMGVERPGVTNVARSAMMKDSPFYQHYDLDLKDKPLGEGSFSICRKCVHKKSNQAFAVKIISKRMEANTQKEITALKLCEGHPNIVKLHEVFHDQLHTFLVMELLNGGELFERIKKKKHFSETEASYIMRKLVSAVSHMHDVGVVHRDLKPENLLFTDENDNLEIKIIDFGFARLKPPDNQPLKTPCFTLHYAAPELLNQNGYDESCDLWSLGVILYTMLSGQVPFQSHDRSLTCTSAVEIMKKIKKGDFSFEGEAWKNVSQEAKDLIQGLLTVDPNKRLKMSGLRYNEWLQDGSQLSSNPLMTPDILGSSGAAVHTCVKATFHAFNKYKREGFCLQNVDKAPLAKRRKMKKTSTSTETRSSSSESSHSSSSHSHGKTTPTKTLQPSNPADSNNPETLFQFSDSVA
Sequence of Serine/threonine-protein kinase MRCK beta (Homo sapiens) (Q9Y5S2 whole entry): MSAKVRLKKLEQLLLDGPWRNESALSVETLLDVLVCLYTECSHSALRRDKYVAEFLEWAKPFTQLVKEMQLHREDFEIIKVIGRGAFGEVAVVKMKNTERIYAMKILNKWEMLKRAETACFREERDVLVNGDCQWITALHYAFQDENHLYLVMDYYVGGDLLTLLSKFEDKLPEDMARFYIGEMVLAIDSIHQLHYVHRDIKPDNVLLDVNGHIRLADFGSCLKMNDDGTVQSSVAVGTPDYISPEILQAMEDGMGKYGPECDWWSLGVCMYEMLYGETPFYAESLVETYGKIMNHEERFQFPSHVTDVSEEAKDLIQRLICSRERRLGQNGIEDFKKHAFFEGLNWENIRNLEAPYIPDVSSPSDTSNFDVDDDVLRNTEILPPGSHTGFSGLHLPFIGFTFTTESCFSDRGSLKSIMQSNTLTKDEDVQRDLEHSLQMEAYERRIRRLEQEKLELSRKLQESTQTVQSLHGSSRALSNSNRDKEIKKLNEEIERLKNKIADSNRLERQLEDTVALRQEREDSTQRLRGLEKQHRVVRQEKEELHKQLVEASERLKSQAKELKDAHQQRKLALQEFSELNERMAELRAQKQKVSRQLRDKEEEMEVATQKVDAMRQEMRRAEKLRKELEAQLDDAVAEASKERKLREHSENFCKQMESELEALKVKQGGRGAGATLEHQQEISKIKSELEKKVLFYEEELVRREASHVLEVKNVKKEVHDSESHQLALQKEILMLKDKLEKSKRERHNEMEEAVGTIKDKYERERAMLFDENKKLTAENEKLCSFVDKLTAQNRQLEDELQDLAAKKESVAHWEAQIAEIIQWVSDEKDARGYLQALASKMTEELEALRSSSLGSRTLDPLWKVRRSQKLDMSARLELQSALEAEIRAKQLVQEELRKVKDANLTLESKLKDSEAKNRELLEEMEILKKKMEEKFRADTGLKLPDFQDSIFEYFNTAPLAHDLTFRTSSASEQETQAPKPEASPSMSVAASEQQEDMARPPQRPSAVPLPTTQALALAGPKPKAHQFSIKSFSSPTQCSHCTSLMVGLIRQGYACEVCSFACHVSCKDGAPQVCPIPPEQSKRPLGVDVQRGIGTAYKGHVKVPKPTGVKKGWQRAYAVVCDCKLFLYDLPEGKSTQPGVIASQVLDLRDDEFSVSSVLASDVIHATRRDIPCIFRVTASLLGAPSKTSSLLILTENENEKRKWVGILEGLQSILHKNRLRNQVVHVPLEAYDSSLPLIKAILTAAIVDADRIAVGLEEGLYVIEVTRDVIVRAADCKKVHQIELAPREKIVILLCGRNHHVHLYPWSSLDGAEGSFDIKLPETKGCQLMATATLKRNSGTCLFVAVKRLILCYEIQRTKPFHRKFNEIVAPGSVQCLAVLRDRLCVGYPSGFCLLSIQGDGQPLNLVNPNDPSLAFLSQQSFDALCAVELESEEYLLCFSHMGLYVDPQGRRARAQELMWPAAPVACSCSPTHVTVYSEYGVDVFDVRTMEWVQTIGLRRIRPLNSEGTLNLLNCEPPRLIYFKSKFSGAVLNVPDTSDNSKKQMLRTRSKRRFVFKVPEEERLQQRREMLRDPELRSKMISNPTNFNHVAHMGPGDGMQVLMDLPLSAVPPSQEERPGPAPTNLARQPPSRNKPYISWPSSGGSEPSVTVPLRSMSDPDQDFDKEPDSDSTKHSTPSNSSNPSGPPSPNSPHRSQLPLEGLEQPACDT
Sequence of RAC-gamma serine/threonine-protein kinase (Homo sapiens) (Q9Y243 whole entry): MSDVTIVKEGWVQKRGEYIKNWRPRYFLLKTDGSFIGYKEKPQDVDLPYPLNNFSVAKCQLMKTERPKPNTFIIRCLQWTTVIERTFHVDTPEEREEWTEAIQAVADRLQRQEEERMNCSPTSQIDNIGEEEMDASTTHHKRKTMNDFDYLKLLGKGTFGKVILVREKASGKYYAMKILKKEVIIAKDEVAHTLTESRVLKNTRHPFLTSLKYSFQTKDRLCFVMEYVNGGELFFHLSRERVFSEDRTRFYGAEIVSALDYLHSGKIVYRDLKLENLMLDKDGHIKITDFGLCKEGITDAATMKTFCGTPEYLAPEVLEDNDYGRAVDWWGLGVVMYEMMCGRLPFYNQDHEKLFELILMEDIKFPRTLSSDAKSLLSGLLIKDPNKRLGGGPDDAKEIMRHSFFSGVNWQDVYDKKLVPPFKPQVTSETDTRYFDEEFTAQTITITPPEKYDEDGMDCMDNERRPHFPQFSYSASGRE
Sequence of G protein-coupled receptor kinase 6 (Homo sapiens) (P43250 whole entry, looked up): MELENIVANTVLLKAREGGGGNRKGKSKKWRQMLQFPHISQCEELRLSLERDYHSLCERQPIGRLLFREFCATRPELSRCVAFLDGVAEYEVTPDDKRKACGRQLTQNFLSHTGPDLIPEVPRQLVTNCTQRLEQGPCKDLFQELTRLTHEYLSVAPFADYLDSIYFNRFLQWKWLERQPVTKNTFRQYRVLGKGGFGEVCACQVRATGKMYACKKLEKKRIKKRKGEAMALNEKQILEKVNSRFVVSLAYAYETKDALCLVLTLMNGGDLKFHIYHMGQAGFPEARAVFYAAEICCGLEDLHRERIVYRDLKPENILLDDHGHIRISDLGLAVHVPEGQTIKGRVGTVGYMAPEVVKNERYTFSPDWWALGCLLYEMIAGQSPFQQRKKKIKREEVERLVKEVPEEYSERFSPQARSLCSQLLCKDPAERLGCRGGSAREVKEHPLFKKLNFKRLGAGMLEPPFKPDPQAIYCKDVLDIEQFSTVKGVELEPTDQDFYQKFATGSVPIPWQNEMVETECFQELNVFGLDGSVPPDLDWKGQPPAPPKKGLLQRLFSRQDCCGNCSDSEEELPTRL
Sequence of RAC-alpha serine/threonine-protein kinase (Homo sapiens) (P31749 whole entry): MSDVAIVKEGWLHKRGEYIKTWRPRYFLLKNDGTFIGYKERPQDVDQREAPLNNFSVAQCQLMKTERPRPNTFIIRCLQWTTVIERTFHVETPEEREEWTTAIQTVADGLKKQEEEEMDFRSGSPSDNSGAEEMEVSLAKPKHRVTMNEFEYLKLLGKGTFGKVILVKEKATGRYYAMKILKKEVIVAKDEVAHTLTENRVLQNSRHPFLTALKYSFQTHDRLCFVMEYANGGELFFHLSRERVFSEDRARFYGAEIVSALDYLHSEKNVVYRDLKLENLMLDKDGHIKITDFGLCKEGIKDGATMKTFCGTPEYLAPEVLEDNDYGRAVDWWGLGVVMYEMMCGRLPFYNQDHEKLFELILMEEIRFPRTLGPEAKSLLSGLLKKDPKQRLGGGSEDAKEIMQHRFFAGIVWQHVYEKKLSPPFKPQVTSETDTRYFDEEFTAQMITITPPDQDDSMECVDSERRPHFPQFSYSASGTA

`COc1c(C(N)=O)cc(-c2ccc(Cl)cc2)cc1-c1ccc(S(N)(=O)=O)cc1`: the inhibition in assay [1] was 1.15%; in [2] it was 2.28%; in assay [3], 2.77%; in assay [4], 1.74%; in [5], 1.8%; in [6] it was 3.15%. The inhibition in assay [7] is 4.42%; in assay [8], 7.23%; in [9], 10.6%; in assay [10], 2.21%; in [11], 5.11%; in assay [12], 4.98%. Moreover, the inhibition in assay [13] was -0.26%; in [14], 2.36%; in [15], 2.38%; in assay [16], 3.81%; in [17], 3.65%; in assay [18], 5.79%. The inhibition in [19] was 3.07%; in assay [20], 4.29%.
As to `CCN1CCC(C(=O)Nc2n[nH]c3nnc(-c4cccc(F)c4F)cc23)CC1`, the inhibition was -0.41% in assay [1]; -1.03% in assay [2]; -1.1% in assay [3]; -0.35% in [4]; -1.17% in assay [5]; 2.44% in assay [6]. Also, the inhibition was -2.23% in [7]; 1.97% in [8]; 3.51% in assay [9]; -1.02% in assay [10]; -1.78% in assay [11]; 1.74% in assay [12]. Moreover, the inhibition in [13] is 0.8%; in assay [14] it was -0.36%; in [15], -1.22%; in assay [16] it was -2.44%; in assay [17], 0.41%; in assay [18], 0.26%. Moreover, the inhibition in assay [19] is -0.22%; in assay [20], -1.27%.
In the case of `Cn1c(-c2nonc2N)nc2cnccc21`, the inhibition was 0.27% in assay [1]; 0.36% in assay [2]; 2.48% in [3]; 1.66% in assay [4]; 1.14% in assay [5]; 1.35% in assay [6]. Moreover, the inhibition was 3.53% in assay [7]; 4% in [8]; 4.22% in [9]; 2.15% in assay [10]; 1.33% in assay [11]; 10.3% in assay [12]. Moreover, the inhibition turned out to be 3.02% in assay [13]; 14.4% in [14]; 32.7% in assay [15]; 72.4% in assay [16]; 7.86% in assay [17]; 39.6% in assay [18]. In addition, the inhibition in [19] was found to be 19.8%; in assay [20], 66.6%.
In the case of `CN(C)CCNC(=O)Nc1ccc(N(C)c2ccnc(Nc3ccc(CS(C)(=O)=O)cc3)n2)cc1`, the inhibition in assay [1] was 1.23%; in assay [2], 0.77%; in assay [3], 1.42%; in assay [4], 0.96%; in [5] it was 1.47%; in assay [6], 1.13%. Also, the inhibition in assay [7] was 2.73%; in [8], -0.52%; in assay [9] it was 3.11%; in assay [10], -0.51%; in [11], -0.24%; in assay [12], -0.69%. The inhibition was 1.09% in [13]; 2.25% in assay [14]; 3.26% in [15]; 3.31% in [16]; 3.22% in [17]; 4.32% in [18]. The inhibition in assay [19] stood at 1.72%; in assay [20], 1.94%.
Consider `O=C(O[C@H]1CN[C@H](C#Cc2cc3ncnc(Nc4ccc5c(ccn5Cc5cc(F)ccc5F)c4)c3s2)C1)N1CCOCC1`, for which the inhibition in assay [1] was found to be 0.34%; in [2], 1.4%; in [3], 1.89%; in assay [4], 1.81%; in assay [5], 0.84%; in assay [6] it was 0.51%. Besides, the inhibition in assay [7] was 3.43%; in assay [8], 5.16%; in assay [9], 3.33%; in [10] it was 3.94%; in assay [11] it was -0.29%; in assay [12], -1.5%. Also, the inhibition in [13] is 1.19%; in assay [14] it was 1.68%; in assay [15], -1.77%; in assay [16], -0.4%; in [17] it was 2.95%; in [18], 4.34%. Moreover, the values for the inhibition in assay [19] and in assay [20] were 1.82% and 1.74%, respectively.
For `COc1cc2c(cc1Nc1nc(Nc3cccc(F)c3C(N)=O)c3cc[nH]c3n1)N(C(=O)CN1CCN(C(C)C)CC1)CC2`, the inhibition in assay [1] stood at 0.64%; in [2], 1.39%; in assay [3], 1.31%; in assay [4], 3.18%; in assay [5], 1.35%; in assay [6] it was 3.89%. In addition, the inhibition worked out at 7.5% in [7]; 26.5% in assay [8]; 6.57% in [9]; 18.7% in [10]; 6.36% in [11]; 5.12% in assay [12]. For the same molecule, the inhibition in [13] is 0.17%; in assay [14], 2.33%; in assay [15], 1.4%; in assay [16], 3.93%; in assay [17], 1.44%; in assay [18], 3.9%. Moreover, the inhibition stood at 2.23% in assay [19] and 2.83% in assay [20].
`CNC(=O)c1sc(-n2cnc3cc(OC)c(OC)cc32)cc1OCc1ccccc1C(F)(F)F`: the inhibition is 0.98% in assay [1]; 0.75% in assay [2]; 0.84% in [3]; 2.06% in assay [4]; 1.19% in [5]; 2% in [6]. For the same molecule, the inhibition in assay [7] is 0.06%; in assay [8], -0.11%; in assay [9], 4.78%; in [10], 3.47%; in [11] it was -1.57%; in assay [12], 2.7%. Further, the inhibition was 0.75% in assay [13]; -0.54% in [14]; 1.63% in assay [15]; -0.43% in [16]; 3.06% in [17]; 2.24% in assay [18]. Moreover, the inhibition came out at 1.25% in assay [19] and 0.64% in [20].
